This passage reports growth results from PubChem BioAssay (NCI).

The panel holds about 83,000 compounds, 20% with a hit somewhere; the sample as a whole holds those more often.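 The endpoint reported here, percent growth, reads 100 for growth as untreated, 0 for no net growth and -100 for all cells dead.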 Active and inactive are the calls of the source. Where a SMILES comes first, the peptide text is derived from it. [ ]: non-standard residue; d: D form. ξ: configuration not given here. ξD = NC(CC(=O)O)C(=O)O

The test system of the test is SK-MEL-28 melanoma. The test is described as follows: NCI-60 one-dose screen, 48 h (100 = growth as untreated, 0 = no growth, -100 = all killed). As to conditions: 10 µM unless noted. On the procedure:
Growth inhibition of the SK-MEL-28 human tumor cell line is measured as a screen for anti-cancer activity. Cells are grown in 96 well plates and exposed to the test compound for 48 hours. Compounds are tested at a single concentration, which is 10^-5 M for most compounds. The reported endpoint is percent growth (GI% or GIPRCNT), where numbers from 0 - 100% represent growth inhibition, and numbers from -100% - 0 represent cell death. For example, a value of 40 represents 60% growth inhibition. A value of 0 means no net growth occurred over the course of the experiment. A value of -40 indicates 40% of cells at the beginning of the experiment died by the end of the experiment. A value of -100 means all cells are dead at the end of the experiment.
NCI-60 Human Tumor Cell Lines Screen was performed using the standard one-dose NCI protocol, which is described in more detail at https://dtp.cancer.gov/discovery_development/nci-60/default.htm.
Compounds with GIPRCNT values below 10 were considered active. Activity score was based on GIPRCNT using the following formula: […]
Score is 0 for GIPRCNT values of 100 or above, 50 for GIPRCNT values of 0, and 100 for GIPRCNT values of -100.
With `CCN1CCCC(Nc2cc(C)nc(/N=C(/N)Nc3ccc(Cl)c(Cl)c3)n2)C1` (stereo not given), the growth was -87.8% (active).

Take `O=C(O)c1cccc2cccc(-c3c4ccc(=O)c(O)c-4oc4c(O)c(O)ccc34)c12`: the growth was 97.6% (inactive). Then `Nc1ccc(-c2ccc(N)c(S(=O)(=O)O)c2)cc1S(=O)(=O)O`, with 119% (inactive); and `O=[N+]([O-])/C(=C/c1ccccc1)c1ccccc1`, with 100% (inactive). The value for `Oc1ccc(Cl)cc1Cc1cc(Cl)ccc1O` was 35.6% (inactive); that for `CC(/C=N/NC(N)=S)Cc1ccc(C(C)C)cc1` (stereo not given) was 82.4% (inactive); that for `O=C(Nc1ccc(Cl)c(Cl)c1)Nc1ccccc1O` was 107% (inactive). For the molecule `CCCCCCCCCCCC1=NCCCN1CCCC`, the growth is 103% (inactive). Then `O=[N+]([O-])c1ccc(Oc2ccccc2Cl)c([N+](=O)[O-])c1`, with 103% (inactive).

Turning to `Cc1nc(Sc2nc3ccc([N+](=O)[O-])cc3s2)sc1C`, the growth is 27.8% (inactive). Consider `CN(C)c1ccc(/C=C/c2nccc3ccccc23)cc1`, for which the growth was 89.4% (inactive). In the case of `CC(C)(C)CC(C)(C)c1ccc(OCCOCCSC(=N)N)cc1`, the growth is -57.1% (active).

Take `CC(C)Nc1ccc(Nc2ccc(NC(C)C)cc2)cc1`: the growth was 50.8% (inactive). For the molecule `CCC1C[N+]2=C(c3cc(OC)c(OC)cc3CC2)c2c1cc1n2CCc2cc(OC)c(OC)cc2-1` (stereo not given), the growth was 32.8% (inactive).

On to `O=C(/C=C/c1ccccc1)c1ccccc1O`, for which the growth was 93.9% (inactive). Turning to `CCCCCCCCC(=O)OCCCC(CCC(CCC1CCCO1)OC(=O)CCCCCCCC)OC(=O)CCCCCCCC` (stereo not given), the growth was 102% (inactive). In the case of `CN1CSC(=S)N(Cc2ccccc2)C1`, the growth was 120% (inactive). In the case of `Cc1cc(C(=C2C=CC(=Nc3ccccc3)C=C2)c2ccc(Nc3ccccc3)cc2)ccc1N`, the growth is -82.3% (active). Take `c1ccc2sc(SSN3CC4CCC(CC4)C3)nc2c1`: the growth is 132% (inactive).

As for `CCN(CC)c1ccc(/C=C\C(=O)c2ccc(NC(C)=O)cc2)cc1`, the growth is 82% (inactive). For `CCOC(=O)c1c(C)[nH]c2ccc(O)cc12`, the growth is 120% (inactive). Take `S=C1SCN(Cc2cccs2)CN1Cc1cccs1`: the growth is 109% (inactive). As for `CN(C)c1ccc(/C=C/c2sc3ccc4ccccc4c3[n+]2C)cc1`, the growth was -56.6% (active).

For `CCCCCCCCc1cc(Cl)c(O)c(Cl)c1`, the growth is 112% (inactive).

For the molecule `O=C1Nc2ccc(Br)cc2C1=O`, the growth is 108% (inactive). Regarding `Clc1ccc(Cc2nc3ccccc3s2)cc1`, the growth was 112% (inactive). Take `O=C1C=CC(=O)N1C1CCCCCCCCCCC1`: the growth is 91% (inactive). As to `NCC(=O)NC(CC(=O)O)C(=O)O` (stereo not given) (H-Gly-[ξD]-OH), the growth is 104% (inactive). Turning to `Fc1ccc(NCCS)cc1`, the growth was 103% (inactive).

`CCCCCCCCCCCCCCCc1ccc(C(=O)C[n+]2ccccc2)cc1`: the growth was -14.5% (active). Consider `CCN(CC)CCNc1ccc([N+](=O)[O-])c2sc3ccccc3c(=O)c12`, for which the growth is 35.4% (inactive). On to `Oc1ccc2ccccc2c1N=Nc1ccccn1`, for which the growth is 40.7% (inactive). Consider `CN=C(N)N/N=C(\c1ccccc1)c1ccc(Br)cc1`, for which the growth is 48% (inactive).

Turning to `CN1CCC(c2ccccc2)(c2ccccc2)C(=O)C1`, the growth is 119% (inactive).

Consider `CCCCN(CCCC)CCCCCCCCCCO`, for which the growth was 112% (inactive). Take `Cc1nn(CCO)c(C)c1N=[N+]([O-])c1c(C)nn(CCO)c1C`: the growth is 83.2% (inactive).

As to `CCC[CH2][Sn]1([CH2]CCC)[O]C2C(CO)OC(n3ccc(N)nc3=O)C2[O]1` (stereo not given), the growth was -90.3% (active). In the case of `Cc1cc2cccnc2c2ncccc12`, the growth is 32.2% (inactive). Regarding `CCOc1cc(F)c([N+](=O)[O-])cc1[N+](=O)[O-]`, the growth is 70.1% (inactive). In the case of `CC(C)(C)c1ccc(CCO)cc1`, the growth was 121% (inactive).
